± gives the standard deviation.

The experiment deals with Streptococcus suis HE06. Kind of experiment: percent growth relative to DMSO control; higher = less growth inhibition. The settings on record: 10 µM; incubation time 18 h. The procedure:
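CLSI broth microdilution: 5x10^4 CFU of Streptococcus suis (strain P1/7 or HE06) incubated with 10 µM Pathogen Box compound in cation-adjusted Mueller Hinton broth, 37 °C, 5% CO2, 18 h. Growth read as OD600 and expressed as percent of the DMSO-treated control (100%); mean ± SD of three independent experiments.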
Take `CC1CC1C(=O)NC1CCN(CC2(c3ccccc3)CCCCC2)CC1` (stereo not drawn): the percent growth turned out to be 76.8 ± 15%.
For `COc1cc(OC)cc(C(=O)NCC2Cc3cc(Cl)cc(-c4ccncc4)c3O2)c1` (stereo not drawn) the value was 90 ± 28%; for `O=C(NC1CCCCC1)N1CCN(Cc2ccc3c(c2)OCO3)CC1`, 78.5 ± 7.2%; for `Cc1cccc(Cn2ccc(NC(=O)c3ccc4c(c3)OCO4)n2)c1`, 75.3 ± 22%.
The figure for `Cc1ccccc1CN1CCC(O)(c2ccc(Cl)c(C(F)(F)F)c2)CC1` is 93.7 ± 15%; for `O=C(Nc1cnc2ccccc2c1)c1cccc(-n2cnnn2)c1` it is 110 ± 2.4%.
The figure for `N#Cc1nc(-c2ccccc2)oc1S(=O)(=O)c1ccc(Cl)cc1` is 96.9 ± 9.2%; for `COc1cccc(OC)c1C(=O)Nc1ccc(Cl)c(-c2nc3ccccc3s2)c1` it is 98.9 ± 8.3%; for `Cc1noc(C)c1C(=O)N1CCCC(c2[nH]c3c(C)cccc3c2-c2ccncc2)C1` (stereo not drawn) it is 90.2 ± 6.2%.
For the compound `CCc1ccc([C@@H]2C[C@H](C(F)(F)F)n3ncc(C(=O)NCc4ccc(OC)cc4)c3N2)cc1`, the percent growth turned out to be 92.3 ± 12%.
The figure for `O=C(NCCc1c[nH]c2ccccc12)c1cc2ccccc2oc1=O` is 104 ± 6%; for `CCc1c(C)nc(-n2nc(C)cc2NC(=O)c2ccccc2SC)[nH]c1=O` it is 0.0799 ± 0.092%; for `c1ccc(-c2nc(NC3CCCCC3)cc(C3CC3)n2)nc1` it is 7.51 ± 12%.
For `Cc1cc(O)nc(-n2nc(C)cc2C)n1` the value was 18.2 ± 21%; for `NC(CC(=O)c1ccc(Cl)cc1Cl)C(Cl)(Cl)Cl` (stereo not drawn), 58.8 ± 39%.
The figure for `CC(C)C(C(=O)Nc1ccc(S(=O)(=O)N(C)C)cc1)c1ccc(Cl)cc1` (stereo not drawn) is 110 ± 24%; for `CCCn1nnc(NC(=O)COc2ccc(C3CCCCC3)cc2)n1` it is 115.2 ± 1%.
Turning to `O=C(C1CCCCC1)N1CC(=O)N2CCc3ccccc3C2C1` (stereo not drawn), the percent growth is 79.3 ± 24%.
The figure for `O=C(Nc1cccc(Cl)c1)c1cnc(N2CCN(c3ccncc3)CC2)c(Cl)c1` is 62 ± 36%.
Turning to `CCOc1ccc2cc(-c3nn(CC4CCN(C)CC4)c4ncnc(N)c34)ccc2c1`, the percent growth is 97 ± 13%.
With `CC(=O)N1CCc2cc3nc(C)cc(C)c3cc21`, the percent growth came to 88.4 ± 9.8%.
The figure for `FC(F)(F)c1cnc(Sc2nnc(-c3ccncc3)o2)c(Cl)c1` is 94.8 ± 27%; for `O=C(Nc1nc(-c2ccccn2)cs1)C1CC1c1ccccc1F` (stereo not drawn) it is -0.0889 ± 1.4%.
The figure for `Cc1nc(-c2ccccn2)nc(N2CCC(Cc3ccccc3)C2)c1Cl` (stereo not drawn) is 0.933 ± 1.6%; for `COc1cc(CN2CCC3(C=Cc4ccccc43)CC2)cc2c1OCO2` it is 82 ± 16%.
For `C[C@H](c1ccc2c(c1)CCCC2)N(C)c1ncc2c(N)nc(N)nc2n1` the value was 84.7 ± 9.1%; for `CN1CCN(c2nccc3nc(-c4ccc(F)c(F)c4)[nH]c23)CC1`, 82.2 ± 21%; for `COc1ccc(-c2onc(C(F)(F)F)c2-c2ccc(Cl)cc2)c(O)c1`, 26.1 ± 45%.
As to `Nc1ncc(-c2cn[nH]c2)cc1-c1nc2cc(Cl)cnc2[nH]1`, the percent growth is 90.8 ± 5.4%.
For `CCCn1c(NC(=O)c2ccc3ccccc3n2)nc2ccccc21` the value was 0%; for `O=C(C1CCN(c2nnnn2-c2ccccc2)CC1)N1CCc2ccccc2C1`, 86.9 ± 28%.
As for `COc1cccc(CC(=O)N2CCC(n3c(C)nc4ccc(F)cc43)CC2)c1`, the percent growth came out at 104 ± 52%.
Take `CCN(CC)C(=O)N1CCN(C)CC1`: the percent growth turned out to be 92.6 ± 6.9%.
For `N=C(N)Nc1ccc(-c2ccc(-c3ccc(N=C(N)N)c(Cl)c3)o2)cc1Cl` the value was 27.7 ± 29%.
The figure for `COc1ccc(-c2nc(-c3cccc(NC(=O)Cc4ccc(F)cc4)c3)no2)cc1OC` is 83 ± 3.5%; for `c1ccc(Oc2ccc(-c3cc(N4CCOCC4)[nH]n3)cc2)cc1` it is 81.2 ± 21%; for `O=C(NCCc1ccn(-c2ccccc2)n1)C1CCCCC1` it is 97.3 ± 2.1%.
For `N=C(N)c1ccc(OCCCCCOc2ccc(C(=N)N)cc2)cc1` the value was 146 ± 200%.

For the origin of these results see the supplement of paper PMC7866885, “A novel bicyclic 2,4-diaminopyrimidine inhibitor of Streptococcus suis dihydrofolate reductase” (PeerJ, 2021).
